Our source for the z-score and composite z-score values is PubChem BioAssay.

Assay [1] is described as follows: compound effects on lung adenocarcinoma cell viability – A549, calcein-AM fluorescence, 48 h, basal, profiling panel (AID 1162). Also: test concentration not given here. Particulars: higher = more signal.
A short description of assay [2]: compound effects on differentiated 3T3-L1 adipocyte viability – cell-based, 3T3-L1 adipocytes, calcein-AM fluorescence, 48 h, basal, profiling panel (AID 1163). Also: test concentration not given here. The note with it: 3T3-L1 adipocytes viability, higher = more signal.
The nature of assay [3]: compound effects on hepatocellular carcinoma cell viability – HepG2, calcein-AM fluorescence, 48 h, basal, profiling panel (AID 1164). Also: test concentration not given here. The note with it: higher = more signal.
A short description of assay [4]: compound effects on multiple myeloma cell viability – MM1S, calcein-AM fluorescence, 48 h, basal, profiling panel (AID 1165).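 Also: viability of MM1S multiple myeloma cells under basal unstimulated conditions; test concentration not given here.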 The note with it: higher = more signal.
The nature of assay [5]: calcein-AM signal in unstimulated myeloma cells – cell-based, calcein-AM fluorescence, 48 h, PK04 Diversity Set, profiling panel (AID 1166).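 Also: cells grown under basal conditions without added stimulus; test concentration not given here.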 Particulars: RPMI8226 myeloma viability, higher = more signal.
The nature of assay [6]: JC-1 mitochondrial signal, unstimulated HepG2 cells – cell-based, JC-1 fluorescence, 24 h, 100 nL compound, profiling panel (AID 1167). Also: test concentration not given here. The note with it: HepG2 mitochondrial potential, higher = more signal.
The nature of assay [7]: JC-1 mitochondrial signal, unstimulated adipocytes – cell-based, JC-1 fluorescence, 3T3-L1 adipocytes, 24 h, 100 nL compound, profiling panel (AID 1168). Also: test concentration not given here. The note with it: JC-1 mitochondrial fluorescence, higher = more signal, called active from +8 up or from −8 down.
The nature of assay [8]: JC-1 mitochondrial signal, unstimulated myeloma cells – cell-based, JC-1 fluorescence, RPMI8226, 24 h, 100 nL compound, profiling panel (AID 1169). Also: test concentration not given here. Particulars: JC-1 mitochondrial potential fluorescence, higher = more signal.
The nature of assay [9]: JC-1 mitochondrial signal, unstimulated MM1S myeloma – cell-based, JC-1 fluorescence, 24 h, 100 nL compound, profiling panel (AID 1170). Also: test concentration not given here. The note with it: MM1S mitochondrial potential, higher = more signal.
Assay [10] in a line: resazurin metabolic signal in A549 cells – cell-based, resazurin fluorescence, 24 h, PK04 Diversity Set, profiling panel (AID 1171). Also: test concentration not given here. The note with it: A549 viability, higher = more signal, called active from +8 up or from −8 down. On the technique in general: Alamar Blue is a resazurin reagent that responds to reducing activity.
Assay [11] can be described thus: resazurin metabolic signal in HepG2 cells – cell-based, resazurin fluorescence, 24 h, PK04 Diversity Set, profiling panel (AID 1172). Also: test concentration not given here. Particulars: HepG2 viability, higher = more signal.
A short description of assay [12]: budding yeast growth changes without added modifier – OD600, strain BY4716, 24 h, basal condition, primary screen (AID 1173). Particulars: S. cerevisiae BY4716 growth, OD600, 24 h; higher = more signal, called active from +8 up or from −8 down.
Assay [13] can be described thus: viability profiling in MM1S myeloma cells – cell-based, resazurin fluorescence, basal, 24 h, PK04 Diversity Set, profiling panel (AID 1174). Also: test concentration not given here. The note with it: higher = more signal, called active from +8 up or from −8 down.
Assay [14] deals with Dihydroorotate dehydrogenase (quinone), mitochondrial (Plasmodium falciparum (isolate 3D7)) (UniProt Q08210). Briefly: inhibition of P. falciparum DHODH – biochemical, C-terminal His tag, absorbance 600 nm, primary screen (AID 1175).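 Also: recombinant parasite enzyme with a five histidine tag at its C terminus; test concentration not given here.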 Particulars: PfDHODH enzyme, DCIP absorbance 600 nm; higher = more signal, called active from +8 up or from −8 down.
Dihydroorotate dehydrogenase (quinone), mitochondrial (Plasmodium falciparum (isolate 3D7)), sequence (Q08210 whole entry, looked up): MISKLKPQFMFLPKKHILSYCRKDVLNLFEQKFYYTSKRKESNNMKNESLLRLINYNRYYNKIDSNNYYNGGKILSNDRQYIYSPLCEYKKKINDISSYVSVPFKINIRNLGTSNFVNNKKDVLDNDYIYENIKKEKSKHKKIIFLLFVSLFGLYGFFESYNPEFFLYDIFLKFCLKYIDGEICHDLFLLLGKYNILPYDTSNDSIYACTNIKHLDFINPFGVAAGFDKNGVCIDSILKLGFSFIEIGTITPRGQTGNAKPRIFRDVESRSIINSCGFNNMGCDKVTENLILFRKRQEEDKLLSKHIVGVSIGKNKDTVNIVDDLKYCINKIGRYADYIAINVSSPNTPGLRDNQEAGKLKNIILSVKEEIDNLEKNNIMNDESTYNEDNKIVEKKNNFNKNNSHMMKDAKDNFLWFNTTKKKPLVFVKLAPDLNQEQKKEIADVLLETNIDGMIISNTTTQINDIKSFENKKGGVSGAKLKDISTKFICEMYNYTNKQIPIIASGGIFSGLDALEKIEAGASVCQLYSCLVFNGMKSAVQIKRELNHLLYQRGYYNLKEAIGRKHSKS
Assay [15] in a line: inhibition of PAO1 biofilm formation – strain PAO1, LB-PBS medium, absorbance 600 nm, primary screen (AID 1176). Also: test concentration not given here. The note with it: P. aeruginosa PAO1 growth/biofilm, A600, 12 h; higher = more signal.
Assay [16] is described as follows: growth modulation of vineyard yeast isolate – strain RM11-1a, OD600, basal, 24 h, primary screen (AID 1177).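 Also: cultures grown under basal conditions with no added stressor; test concentration not given here.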 Particulars: S. cerevisiae RM11-1a growth, OD600, 24 h; higher = more signal, called active from +8 up or from −8 down.
Assay [17] can be described thus: growth of efflux-deficient E. coli DRC39 – strain DRC39, OD650, 24 h, E. coli filamentation inducers, primary screen (AID 1178).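 Also: growth measured as culture turbidity by optical density at 650 nm; test concentration not given here.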 Particulars: E. coli DRC39 acrAB, higher = more signal, called active from +8 up or from −8 down.
Assay [18] in a line: growth of efflux-deficient E. coli DRC39 – strain DRC39, OD650, 48 h, E. coli filamentation inducers, primary screen (AID 1179).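 Also: screen aims at cell division blockers that make cells filament.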 The note with it: E. coli DRC39 delta-acrAB growth, higher = more signal, called active from +8 up or from −8 down.
The nature of assay [19]: viability profiling in RPMI8226 myeloma cells – cell-based, resazurin fluorescence, basal, 24 h, PK04 Diversity Set, profiling panel (AID 1180).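 Also: RPMI8826 multiple myeloma cell line at 5000 cells per well; test concentration not given here.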 The note with it: higher = more signal.
Assay [20] deals with E3 ubiquitin-protein ligase XIAP (Homo sapiens) (UniProt P98170). Briefly: small molecules binding XIAP protein – biophysical, small-molecule microarray, fluorescence 635 nm, primary screen (AID 1181).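 Also: score merges 667 nm emission and signal to noise over triplicate slides.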 The note with it: higher = more signal.
E3 ubiquitin-protein ligase XIAP (Homo sapiens), sequence (P98170 whole entry, looked up): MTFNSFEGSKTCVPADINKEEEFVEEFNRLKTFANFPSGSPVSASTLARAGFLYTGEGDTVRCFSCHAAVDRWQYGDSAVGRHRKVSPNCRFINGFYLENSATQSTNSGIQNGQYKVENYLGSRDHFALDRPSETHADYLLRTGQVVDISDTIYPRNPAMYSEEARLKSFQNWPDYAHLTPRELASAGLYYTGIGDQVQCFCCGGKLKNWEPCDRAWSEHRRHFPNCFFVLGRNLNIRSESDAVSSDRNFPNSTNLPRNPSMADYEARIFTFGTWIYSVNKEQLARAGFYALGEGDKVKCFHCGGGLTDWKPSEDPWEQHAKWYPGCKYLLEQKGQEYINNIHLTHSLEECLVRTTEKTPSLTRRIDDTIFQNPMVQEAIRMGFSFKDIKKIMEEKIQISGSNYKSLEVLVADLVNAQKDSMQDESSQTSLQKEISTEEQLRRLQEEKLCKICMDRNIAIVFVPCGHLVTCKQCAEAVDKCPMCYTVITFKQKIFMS

Active and inactive are the calls of the source. Unless noted, no rule for the calls is given here.

In the case of `COCCOC(=O)N1C(=O)[C@@]2(c3ccccc31)[C@H](C(N)=O)[C@H]1C(=O)O[C@H](c3ccccc3)[C@H](c3ccccc3)N1[C@@H]2c1ccc(OCCO)cc1`, the z-score in assay [1] is -0.429; in [2], 0.452; in assay [3], -0.363; in assay [4], -0.198; in assay [5], 0.711; in assay [6], -0.914. For the same compound, the z-score was 0.055 (inactive) in [7]; -0.112 in assay [8]; -0.523 in assay [9]; 0.574 (inactive) in assay [10]; 1.35 in [11]; 1.75 (inactive) in assay [12]. The z-score in assay [13] was 0.671 (inactive); in assay [15], -0.108 (inactive); in assay [16], 1.96 (inactive); in [17] it was 0.755 (inactive); in [18] it was 0.094 (inactive); in assay [19] it was 0.7. In addition, the composite z-score in assay [14] is -0.525 (inactive); in assay [20], 0.109.

In the case of `CC(C)C[C@H]1NC(=O)[C@@]23C(=O)N[C@@H](Cc4ccccc4)C2[C@H](C)[C@@]2(C)O[C@H]2C3/C=C/C/C=C\CNC(=O)[C@@H]2CCCN2C1=O` (stereo not given in full), the z-score in assay [1] is 0.0246; in assay [2] it was -0.0768; in assay [3], -0.54; in assay [4], -1.41; in [5], -0.531; in assay [6] it was -0.831. Also, the z-score in assay [7] is 0.244 (inactive); in assay [8], 0.868; in assay [9] it was -0.391; in [10], -0.659 (inactive); in assay [11], -0.706; in [12] it was -1.43 (inactive). The z-score in assay [13] was -0.0195 (inactive); in assay [15], 0.352 (inactive); in [16] it was -0.162 (inactive); in assay [17] it was -0.467 (inactive); in [18], -0.0699 (inactive); in assay [19], 0.476. Further, the composite z-score in assay [14] was -0.742 (inactive); in assay [20], 0.155.

With `CO[C@H]1O[C@H](CO)[C@@H](OC(=O)Nc2ccccc2)[C@@H]2OC(=O)[C@H](Cc3ccccc3)C/C=C/C[C@@H](Cc3ccccc3)C(=O)O[C@@H]12`, the z-score was -0.152 in assay [1]; 0.385 in assay [2]; 0.358 in assay [3]; -1.22 in assay [4]; -2.46 in assay [5]; -0.928 in assay [6]. Further, the z-score in assay [7] was 0.799 (inactive); in assay [8] it was -0.865; in [9], -1.45; in assay [10], -2.94 (inactive); in assay [11], -1.41; in assay [12], 0.411 (inactive). Besides, the z-score in [13] was -3.52 (inactive); in assay [15], 0.385 (inactive); in assay [16] it was 0.887 (inactive); in assay [17] it was 1.04 (inactive); in assay [18] it was 1.99 (inactive); in [19], -2.26. Besides, the composite z-score is -1.69 (inactive) in assay [14] and 0.288 in [20].

As to `[N-]=[N+]=NCc1ccccc1C[C@]1(C(=O)N2CCCCC2)N=C(c2ccc(OCCCO)cc2)O[C@H]1c1ccccc1`, the z-score is -0.888 in [1]; 0.252 in assay [2]; -0.923 in [3]; -2.59 in assay [4]; -4.27 in [5]; 0.117 in assay [6]. In addition, the z-score in [7] is 0.845 (inactive); in [8] it was -1.14; in assay [9] it was -2.38; in assay [10], -0.136 (inactive); in assay [11], 0.116; in [12], 1.71 (inactive). In addition, the z-score in assay [13] was -2.13 (inactive); in assay [15], -0.372 (inactive); in assay [16], 2.8 (inactive); in [17], 0.914 (inactive); in assay [18] it was 1.23 (inactive); in [19] it was -5.14. Further, the figures for the composite z-score in assay [14] and in assay [20] were 0.939 (inactive) and 0.17, respectively.

For `CC(C)=CCN(C(=O)C#Cc1ccccc1)[C@H](CO)c1ccccc1`, the z-score in [1] is -3.88; in [2] it was -0.522; in [3], -5.06; in assay [4], -3.2; in assay [5], -4.1; in assay [6] it was -3.07. In addition, the z-score is 0.983 (inactive) in assay [7]; -1.24 in assay [8]; -2.54 in [9]; -2.45 (inactive) in [10]; -3.85 in assay [11]; -0.192 (inactive) in [12]. Moreover, the z-score in [13] was -5.79 (inactive); in assay [15], -0.0218 (inactive); in [16], 3.26 (inactive); in [17], 0.163 (inactive); in [18] it was -2.57 (inactive); in assay [19], -5.82. For the same compound, the composite z-score in assay [14] was 0.885 (inactive); in assay [20], 0.165.

Regarding `COC(=O)[C@@]1(Cc2ccc(F)cc2)[C@H]2c3cc(C(=O)N4CCCC4)n(CCO)c3C[C@H]2CN1C(=O)c1ccccc1`, the z-score in assay [1] was 0.448; in assay [2] it was -0.35; in assay [3], -0.885; in assay [4], 0.309; in [5], -0.929; in assay [6], 1.04. In addition, the z-score in [7] is 0.379 (inactive); in [8], -0.249; in assay [9] it was -0.996; in assay [10], 0.11 (inactive); in assay [11], -0.31; in assay [12], 0.894 (inactive). Also, the z-score in assay [13] was -1.38 (inactive); in assay [15] it was -0.278 (inactive); in [16] it was 0.302 (inactive); in [17], 0.0412 (inactive); in [18], -0.654 (inactive); in assay [19], -0.908. For the same compound, the composite z-score was -0.757 (inactive) in assay [14] and -0.16 in [20].

In the case of `C/C=C/CN(C(=O)C#Cc1ccccc1)[C@H](CO[Si](C)(C)C(C)(C)C)c1ccccc1`, the z-score in assay [1] is -0.21; in assay [2], 1.45; in [3], -0.488; in assay [4], -2.38; in assay [5], -3.4; in assay [6], 2.31. The z-score in assay [7] was 1.37 (inactive); in assay [8], -0.522; in assay [9], -0.0851; in assay [10], 0.365 (inactive); in assay [11] it was 0.704; in [12] it was -0.161 (inactive). The z-score is 1.79 (inactive) in assay [13]; -0.966 (inactive) in assay [15]; -0.36 (inactive) in assay [16]; 2 (inactive) in [17]; 0.846 (inactive) in assay [18]; 3.51 in [19]. Also, the composite z-score in [14] is -3.11 (inactive); in assay [20] it was -0.193.

For `O=C1O[C@H](c2ccccc2)[C@H](c2ccccc2)N2[C@H]1[C@@H](C(=O)N1CCN(c3ncccn3)CC1)[C@]1(C(=O)Nc3ccccc31)[C@H]2c1ccc(O)cc1`, the z-score in [1] is 0.947; in assay [2], 1.36; in assay [3], 0.406; in assay [4] it was -1.28; in [5], -4; in [6], -1.26. In addition, the z-score is 1.04 (inactive) in assay [7]; -1.06 in [8]; 0.183 in assay [9]; 0.371 (inactive) in assay [10]; -0.291 in assay [11]; 0.688 (inactive) in [12]. Also, the z-score is -0.73 (inactive) in [13]; 0.641 (inactive) in assay [15]; 2.29 (inactive) in [16]; 0.179 (inactive) in assay [17]; 0.481 (inactive) in [18]; -1.2 in assay [19]. Moreover, the composite z-score in assay [14] was 0.447 (inactive); in assay [20], -0.13.

As to `C=CCNC(=O)[C@H]1[C@@H]2C(=O)O[C@@H](c3ccccc3)[C@@H](c3ccccc3)N2[C@@H](c2ccc(O)cc2)[C@]12C(=O)Nc1ccc(C#CC3=CCCCC3)cc12`, the z-score was -0.931 in assay [1]; -0.826 in assay [2]; -0.66 in assay [3]; -3.3 in assay [4]; -4.46 in assay [5]; -0.341 in assay [6]. For the same compound, the z-score in assay [7] is 0.523 (inactive); in [8] it was -1.14; in assay [9], -1.79; in assay [10] it was -1.63 (inactive); in assay [11], -0.118; in assay [12], -0.147 (inactive). Also, the z-score in [13] was -2.44 (inactive); in assay [15], 1.41 (inactive); in assay [16], 1.87 (inactive); in [17] it was 0.322 (inactive); in [18], 0.628 (inactive); in assay [19], -5.43. Also, the composite z-score was 0.018 (inactive) in assay [14] and -0.124 in [20].
